Results as given in PubChem BioAssay (NCATS).
Records with an inconclusive call do not appear. The source made the active and inactive calls. Calls follow the shape of the dose curve; as a rule, active = well fitted cell-killing curve with a large enough effect; inconclusive = small, poorly fitted or top-dose-only effect, or effect the other way; inactive = flat fitted curve, though single readings scatter. Where a SMILES comes first, the peptide text is derived from it.

Key:
Assay in all cases: Primary qHTS to identify gynecologic anti-cancer compounds using libraries of approved drugs and bioactive compounds (AID 1345084); also: nearly all actives have a fitted effect of over 55% in size
Details in all cases: Gynecologic cancer cell panel viability, ATPlite luminescence, 48 h; series mostly up to 57.5 µM
OV90 = test system: OV90
In short: (§1)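 Cells, 1,000 per well, plated 16 h, then exposed 48 h at 37 C to compounds. Viability by ATPlite luminescence after 15 min at room temperature.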

PA-1 = test system: PA-1
In short: as §1

SKOV3 = test system: SKOV3
In short: as §1

Tov-21-G = test system: Tov-21-G
In short: as §1

Tov112D = test system: Tov112D
In short: as §1

Measured: Potency

COC(=O)C1=COC(O[C@@H]2O[C@H](CO)[C@@H](O)[C@H](O)[C@H]2O)/C(=C\COC(=O)/C=C/c2ccccc2)C1CC(=O)OCCc1ccc(O)cc1 (stereo not given in full)
inactive: all assays above

CC1(C(=O)O)CCCC2(C)C3CC4C5CC3(CCC12)CC45C (stereo not given)
inactive: all assays above

C[C@@H](c1ccccc1)N(C(N)=NC#N)c1cccc2ncccc12
inactive: all assays above

CC(O)/C=C/C1(O)C(C)C(O)C(O[C@@H]2O[C@H](CO)[C@@H](O)[C@H](O)[C@H]2O)CC1(C)C (stereo not given in full)
inactive: all assays above

CC(C)c1ccc2c(c1)CCC1[C@](C)(C(=O)O)CCC[C@]21C (stereo not given in full)
inactive: all assays above

CC1(C)OC(=O)CC(O)C2(C)C1CC(=O)C1(C)C2C(O)CC2(C)C(c3ccoc3)OC(=O)C3OC321 (stereo not given)
inactive: all assays above

Cn1cc(CCn2cnc(-c3cnn(C)c3)c2-c2ccc(C#N)cc2)cn1
inactive: all assays above

COc1cc(/C=C/C(=O)O[C@@H]2C[C@@](O)(C(=O)O)C[C@@H](O)[C@@H]2O)ccc1O
inactive: all assays above

C=C(C(=O)O)[C@@H]1CC[C@H](C)[C@@H]2CC(=O)C(C)=C2C1
inactive: all assays above

O=C(O)C(Cc1ccccc1)NC(=O)C1CCCN1 (stereo not drawn) (H-Pro-Phe-OH; configuration not given here)
inactive: all assays above

C=C[C@@]1(C)CCC2=C([C@H]1OC(C)=O)[C@H](OC(C)=O)CC1[C@](C)(C(=O)OC)CC[C@H](OC(C)=O)[C@]21C (stereo not given in full)
inactive: all assays above

CC(C)c1cc2c(c(O)c1O)[C@@]13CCCC(C)(C)C1[C@@H](O)[C@@H]2OC3=O (stereo not given in full)
inactive: all assays above

C/C=C1\[C@H](O[C@@H]2O[C@H](CO)[C@@H](O)[C@H](O)[C@H]2O)OC=C(C(=O)O)[C@H]1CC(=O)OCCc1ccc(O)cc1
inactive: all assays above

CC(=O)C1CCC(=O)N1Cc1ccccc1 (stereo not given)
inactive: all assays above

CC1(C)[C@H]2C[C@H](C/C=C\CCCC(=O)O)[C@@H](NC(=O)c3csc4ccc(O)cc34)[C@@H]1C2
inactive: all assays above

CCC(C)/C=C(C)/C=C/C1=CC2=C(Cl)C(=O)C(C)(O)C(=O)C2(O)C(OC)O1 (stereo not given)
inactive: all assays above

CCCCS(=O)(=O)NC(Cc1ccc(OCCCCC2CCNCC2)cc1)C(=O)O (stereo not given)
inactive: all assays above

Fc1cccc(CN(C2=NCCN2)c2c(Cl)cccc2Cl)c1
inactive: all assays above

CC(C)[C@@H](C(=O)O)N1Cc2c(cc(O)c3c2O[C@]2(C3)[C@H](C)CCC3C(C)(C)[C@H](O)[C@H](O)C[C@@]32C)C1=O (stereo not given in full)
inactive: all assays above

CSC(=O)OCC1=C[C@@H]2OC(=O)C3=CO[C@@H](O[C@@H]4O[C@H](CO)[C@@H](O)[C@H](O)[C@H]4O)[C@H]1[C@@H]32
inactive: all assays above

C=C1C(=O)O[C@@H]2C[C@]3(C)[C@@H](CCC(C)=O)[C@@H]3C[C@H]12
inactive: all assays above

NCCCCN(Cc1nc2ccccc2[nH]1)[C@H]1CCCc2cccnc21
inactive: all assays above

C/C=C1/CC2C(=O)Nc3cc(O)c(OC)cc3C(=O)N2C1 (stereo not given)
inactive: all assays above
